CBFb-RUNX1 inh – CBF-beta/RUNX1 interaction disruption | Q01196+Q13951 | AlphaScreen CBFb-His/RUNX1-biotin binding, biochemical | Potency, µM (titrated, usually from 59.8 µM), most hits filed as inhibitors | 230,000 tested, under 10 active | AID 1477
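CBF-beta (His) and RUNX1 (biotin), 30 nM each; 20 min preassociation; + compound, 15 min; + beads 50 ng each (Ni, streptavidin), 90 min; RT; AlphaScreen read.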
PTHR1 ag – PTHR1 (human) receptor agonism; Q03431; HEK293 GP2 PTHR1 cells, GloSensor cAMP luminescence, 1 h; Potency, µM (doses to about 115 µM), most hits filed as activators; 410,000 compounds, 0.075% hits; AID 743266; note: nearly all actives have a fitted effect of over 55% in size
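HEK-293-derived GP2 cells expressing PTHR1 and a GloSensor cAMP reporter, 3,000/well, plated overnight, given luciferin plus IBMX (each 0.5 mM as added) for 1 h at 37 °C, then compound for 1 h at 37 °C. Luminescence was read after 15 min at room temperature.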
a7 integrin act – activators of alpha7 integrin expression for muscular dystrophy | Potency, µM (titrated, usually from 38.3 µM), usual class: activators | alpha7betagal myoblasts, beta-gal FDG fluorescence, 48 h | AID 624291 | 350,000 compounds, 0.064% hits; note: nearly all actives have a fitted effect of over 60% in size
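alpha7betagal+/- myoblasts (passage 13, 250/well) treated 48 h at 37C with compounds at 1:260 dilution of DMSO stock. Lysed, then beta-galactosidase activity read as FDG fluorescence (ex 480/em 540) after 30 min, with pre-read for autofluorescence.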
DRD3 antagonist – D3 dopamine receptor (human) antagonism; D3R cells, DiscoveRx beta-arrestin luminescence, antagonist mode; active compounds read low; max response, negative = inhibition, %; 360,000 compounds, 2.5% hits; AID 652054; in the data active = max response below about -50%; inconclusive = no clear call, values can overlap the other calls
Target sequence (P35462 whole entry, looked up): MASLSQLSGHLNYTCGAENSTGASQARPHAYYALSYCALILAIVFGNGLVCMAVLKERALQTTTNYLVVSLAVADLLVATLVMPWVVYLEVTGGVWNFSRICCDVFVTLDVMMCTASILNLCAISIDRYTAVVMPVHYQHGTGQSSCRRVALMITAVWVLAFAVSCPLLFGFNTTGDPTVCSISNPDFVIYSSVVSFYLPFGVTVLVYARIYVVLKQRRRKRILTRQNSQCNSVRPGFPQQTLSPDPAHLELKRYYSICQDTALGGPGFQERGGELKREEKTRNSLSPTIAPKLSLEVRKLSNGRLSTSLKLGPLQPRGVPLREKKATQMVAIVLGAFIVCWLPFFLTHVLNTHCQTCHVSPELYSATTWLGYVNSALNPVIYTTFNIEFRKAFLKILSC
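Cells plated overnight at 1500 cells/well, then exposed to library compounds with dopamine controls for 90 minutes at 37 degrees C. DiscoveRx reagent added for 30–60 minutes at room temperature; luminescence read, quantitative HTS format.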
MBNL1-CUG inh – blocks human MBNL1 binding to CUG repeat RNA; TR-FRET MBNL1-His/biotin-(CUG)12 binding, 665/545 ratio; AID 2675; 280,000 compounds, 0.036% hits; Potency, µM (titrated, usually from 57.5 µM), hits mostly inhibitors; active = well fitted inhibition curve with a large enough effect in the signal ratio, with a control signal flat, not every such curve was filed as active; inconclusive = small, poorly fitted or top-dose-only effect, or effect the other way, or a change in a side signal; inactive = no such curve, though single readings can be large or run the other way; the % refers to the signal ratio
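Ratiometric TR-FRET (665 over 545 nm, excitation 340 nm) tracks disruption of MBNL1-His/biotin-(CUG)12 complex after 60 min at room temperature, with compounds at 92 nM to 58 uM final.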
DRD3 agonist – agonists of human D3 dopamine receptor | D3R DiscoveRx beta-arrestin cells, luminescence, 90 min | max activation, % | 410,000 compounds, 0.58% hits | AID 652048; in the data active = max activation above about 30%
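Cells at 1500/well, incubated overnight, then treated with pinned compounds (dopamine as control) for 90 min at 37 degrees C. DiscoveRx reagent added for 30 - 60 minutes at room temperature; luminescence read.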
A number is an active result; ! = not confirmed by another sample. Rows were chosen to be rich in hits. Some 2.8% of all compounds tested hit in one or more screens of this group. Unless noted, calls come from the whole dose curve; as a rule, active = well fitted curve in the direction sought with a large enough effect; inconclusive = small, poorly fitted or top-dose-only effect, or another doubt; inactive = no such curve, though single readings can be large; an effect the other way counts as inactive or inconclusive.

How did COc1ccc(S(=O)(=O)NNC(=O)C23CC4CC(CC(C4)C2)C3)cc1[N+](=O)[O-] do in these assays?
PTHR1 ag: inactive; a7 integrin act: inactive; DRD3 antagonist: inactive; DRD3 agonist: inactive

What do the screens show for `Cc1[nH]n(C)c(=O)c1[N+](=O)[O-]`?
CBFb-RUNX1 inh: inactive; PTHR1 ag: inactive; a7 integrin act: inactive; DRD3 antagonist: inactive; DRD3 agonist: inactive

What do the screens show for `Cn1c(CNC(=O)c2ccccc2F)nnc1SCc1ccc(Cl)cc1`?
CBFb-RUNX1 inh: inactive; PTHR1 ag: inactive; a7 integrin act: inactive; DRD3 antagonist: inactive; MBNL1-CUG inh: inactive; DRD3 agonist: inactive

How did CCNC(=O)C1CCCN(C(=O)c2ccc(OC)c(OC)c2)CC1 (stereo not drawn) do in these assays?
PTHR1 ag: inactive; DRD3 antagonist: inactive; DRD3 agonist: 79

Results for CCCCCCSc1ccc([C@@H]2[C@H]3C(=O)N(CC)C(=O)[C@H]3[C@]3(C(=O)OC)CCCN23)cc1 ?
PTHR1 ag: inactive; a7 integrin act: inactive; DRD3 antagonist: inactive; DRD3 agonist: inactive

How did CC1CCN(C(=O)COc2ccc(S(=O)(=O)N3CCOCC3)cc2)CC1 do in these assays?
PTHR1 ag: inactive; a7 integrin act: inactive; DRD3 antagonist: inactive; DRD3 agonist: inactive

How did COc1ccc(-c2noc(CN(C(=O)c3ccc4c(c3)OCO4)C(C)C)n2)cc1 do in these assays?
PTHR1 ag: inactive; a7 integrin act: inactive; DRD3 antagonist: inactive; MBNL1-CUG inh: inactive; DRD3 agonist: 90.9

How did COc1ccc(-n2nc(C(=O)c3cccs3)cc(-c3nc4ccccc4[nH]3)c2=N)cc1 do in these assays?
CBFb-RUNX1 inh: inactive; PTHR1 ag: inactive; a7 integrin act: inactive; DRD3 antagonist: -56; MBNL1-CUG inh: inconclusive; DRD3 agonist: inactive

Results for CCN(CC)C(=O)c1[nH]cnc1C(=O)N[C@@H](C)C(=O)OCc1ccccc1 ?
CBFb-RUNX1 inh: inactive; PTHR1 ag: inactive; a7 integrin act: inactive; DRD3 antagonist: inactive; MBNL1-CUG inh: inactive; DRD3 agonist: inactive

How did C[C@H](CO)N1C[C@H](C)[C@@H](CN(C)C(=O)Nc2ccc(F)cc2)Oc2ncc(-c3ccc(F)cc3)cc2C1=O do in these assays?
PTHR1 ag: inactive; a7 integrin act: inactive; DRD3 antagonist: inactive; DRD3 agonist: inactive

Results for CN1C/C(=C/c2cccnc2)C(=O)/C(=C/c2cccnc2)C1 ?
CBFb-RUNX1 inh: inactive; PTHR1 ag: inactive; a7 integrin act: inactive; DRD3 antagonist: -55; MBNL1-CUG inh: inactive; DRD3 agonist: inactive

How did CCCCN(CCCC)C(=S)N/N=C/c1c(C)[nH]n(-c2ccccc2)c1=O do in these assays?
CBFb-RUNX1 inh: inactive; PTHR1 ag: inactive; a7 integrin act: inactive; DRD3 antagonist: -104; MBNL1-CUG inh: inactive; DRD3 agonist: inactive

What do the screens show for `O=C(NC1CCCCCCC1)c1ccc(S(=O)(=O)N2CCCC2)cc1`?
CBFb-RUNX1 inh: inactive; PTHR1 ag: inactive; a7 integrin act: inactive; DRD3 antagonist: -53; MBNL1-CUG inh: inactive; DRD3 agonist: inactive

How did CCOc1ccc(CCN2C(=S)N([C@@H](Cc3ccccc3)CN3CCC[C@@H]3CN3C(=S)NC[C@@H]3Cc3ccc(O)cc3)C[C@@H]2CC(C)C)cc1 do in these assays?
PTHR1 ag: inactive; DRD3 antagonist: inactive; DRD3 agonist: inactive

Results for O=C(CCCN1C(=O)/C(=C\c2cccs2)SC1=S)Nc1cc([N+](=O)[O-])ccc1O ?
PTHR1 ag: inactive; a7 integrin act: inactive; DRD3 antagonist: -90; MBNL1-CUG inh: inactive; DRD3 agonist: inactive

Results for COC(=O)c1c(NC(=O)C(C)C)sc2c1C(C(=O)OC)CC2 (stereo not drawn) ?
CBFb-RUNX1 inh: inactive; PTHR1 ag: inactive; a7 integrin act: inactive; DRD3 antagonist: inconclusive; MBNL1-CUG inh: inactive; DRD3 agonist: inactive

Results for COc1ccc(CN2CCN(CCCc3ccccc3)C(CCO)C2)cc1OC (stereo not drawn) ?
PTHR1 ag: inactive; a7 integrin act: inactive; DRD3 antagonist: inactive; MBNL1-CUG inh: inactive; DRD3 agonist: inactive

How did COC(=O)c1[nH]c2ccccc2c1NC(=O)Oc1ccccc1 do in these assays?
CBFb-RUNX1 inh: inactive; PTHR1 ag: inactive; a7 integrin act: inactive; DRD3 antagonist: -52; MBNL1-CUG inh: inconclusive; DRD3 agonist: inactive

Results for CCn1nc(C)c(Br)c1-c1nc(-c2ccc(C)cc2)no1 ?
CBFb-RUNX1 inh: inactive; PTHR1 ag: inactive; a7 integrin act: inactive; DRD3 antagonist: inactive; DRD3 agonist: 35

What do the screens show for `CN(C)CCCNC(=O)c1ccc(Cl)c(S(=O)(=O)N2CCCCCC2)c1`?
PTHR1 ag: inactive; a7 integrin act: inactive; DRD3 antagonist: inconclusive; DRD3 agonist: inactive

How did O=C(Nc1cccnc1)c1cc(-c2ccccc2O)on1 do in these assays?
CBFb-RUNX1 inh: inactive; PTHR1 ag: inactive; a7 integrin act: inactive; DRD3 antagonist: inactive; MBNL1-CUG inh: inactive; DRD3 agonist: inactive

How did COc1ccc(CNc2nc3ccccc3n2C)c(OC)c1 do in these assays?
CBFb-RUNX1 inh: inactive; PTHR1 ag: inactive; a7 integrin act: inactive; DRD3 antagonist: inactive; MBNL1-CUG inh: inactive; DRD3 agonist: inactive

Results for COc1ccc(-c2ncccc2OC(=O)C23CC4CC(CC(C4)C2)C3)cc1OC ?
CBFb-RUNX1 inh: inactive; PTHR1 ag: inactive; a7 integrin act: inactive; DRD3 antagonist: inactive; MBNL1-CUG inh: inactive; DRD3 agonist: inactive

How did O=C(Nc1ccc(N2CCN(C(=O)c3ccc(Cl)cc3)CC2)cc1)c1ccc2c(c1)OCCO2 do in these assays?
CBFb-RUNX1 inh: inactive; PTHR1 ag: inactive; a7 integrin act: inactive; DRD3 antagonist: inactive; MBNL1-CUG inh: inactive; DRD3 agonist: 43

Results for CCC(C)(C)n1nnnc1C(c1cc2cccc(C)c2[nH]c1=O)N1CCCC1 (stereo not drawn) ?
CBFb-RUNX1 inh: inactive; PTHR1 ag: inactive; a7 integrin act: inactive; DRD3 antagonist: inactive; MBNL1-CUG inh: inconclusive; DRD3 agonist: inactive

How did CN1CCC(Oc2ccccc2Sc2ccccc2)CC1 do in these assays?
CBFb-RUNX1 inh: inactive; PTHR1 ag: inactive; a7 integrin act: inactive; DRD3 antagonist: -63.4; MBNL1-CUG inh: inactive; DRD3 agonist: inactive

How did Cc1[nH]n(-c2ccccc2)c(=O)c1/C=N/NC(=O)c1ccc(O)cc1O do in these assays?
PTHR1 ag: inactive; a7 integrin act: inactive; DRD3 antagonist: inactive; MBNL1-CUG inh: inactive; DRD3 agonist: inactive
